# Data published in PubChem BioAssay.
# Values joined by “and” are separate entries in the source; they are usually repeats but may differ in a detail not shown here. Equal values may be shown once. Active and inactive are the calls of the source.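 Rule for the calls, unless noted: active = compounds whose cell count with miR-34 switched on is under 0.7 times the count with it off; inactive = the rest.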
# Tests used:
# [1] = sensitizers of A549 cells to miR-34 induction, primary screen, imaging, A549 dox-inducible miR-34, nuclei and caspase counts (AID 1347080); details: A549 miR-34 inducible, Hoechst nuclei count, 48 h
# [2] = survival rescue of mitochondrial mutant cells in low glucose, primary screen, MELAS cybrids, Rieske KO mouse fibroblasts, CellTiter-Glo (AID 1508586;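 active = mean z-score across replicates of 1.96 or higher in either the MELAS or the Rieske mutant cell line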;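 note: z relative to plate mean and SD of compound and empty wells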)
# [3] = target: Mitogen-activated protein kinase 7 (Homo sapiens) (UniProt Q13164); assay: ERK5 transactivation activators in reporter cells, primary screen, cell-based, HTS (AID 1508626;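 active = luciferase signal above three times the same-plate solvent-only control wells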;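 note: luciferase driven by Gal4-ERK5 fusion binding five Gal4 sites before minimal TATA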); details: HeLa Gal4-ERK5 transactivation, 18 h, at 5 µM, stronger effect = higher value
# [4] = target: NAD(+) hydrolase SARM1 (Homo sapiens) (UniProt Q6SZW1); assay: SARM1 TIR NADase inhibitors, cell lysate, NAD-Glo luminescence (AID 1508614;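 active = compound whose remaining NAD level is above about 45 nM, limit read from the data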;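 note: higher remaining NAD means stronger inhibition of SARM1 NADase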); details: SAM-TIR HEK293T lysate NADase, at 1 µM, stronger effect = higher value
# [5] = viability rescue of complex I mutant cybrids, primary screen, cell-based, galactose medium, ATP luminescence (AID 1645843;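 active = z-score of at least 1.8 in each of two replicates, scored against plate mean and spread of sample wells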;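 note: positive z means more ATP and so rescue of galactose-driven cybrid death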); details: complex I mutant cybrid cells, 72 h, stronger effect = higher value
# [6] = LFS_MB_P medulloblastoma growth inhibition, cell-based, chromothripsis tumors, cisplatin or BGB combos (AID 1671449; in the data active = inhibition above about 80%;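 note: cells exposed for 96 hours; 0% = vehicle DMSO and 100% = killing by high DMSO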); details: LFS_MB_P medulloblastoma cells
# [7] = HDN33 neuroblastoma growth inhibition, cell-based, chromothripsis tumors, cisplatin or BGB combos (AID 1671450; in the data active = inhibition above about 80%;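 note: cells exposed to compound for four days; 0% = vehicle DMSO and 100% = cell killing by high DMSO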); details: HDN33 neuroblastoma cells, stronger effect = higher value
# [8] = ICB984 medulloblastoma cell growth inhibition, synergistic combos for chromothripsis tumors, cisplatin or BGB combos (AID 1671451; call rule not given here;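 note: cells exposed for 96 hours before readout; 0% = vehicle DMSO and 100% = killing by high DMSO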); details: ICB984 medulloblastoma cells, drug combinations, stronger effect = higher value
# [9] = LFS_MB_1R medulloblastoma cell growth inhibition, synergistic combos for chromothripsis tumors, cisplatin or BGB combos (AID 1671452; in the data active = inhibition above about 80%;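 note: cells exposed for 96 hours before readout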); details: LFS_MB_1R medulloblastoma cells, stronger effect = higher value
# [10] = HTB85 osteosarcoma cell growth inhibition, synergistic combos for chromothripsis tumors, BGB or cisplatin IC20 combos (AID 1671453; in the data active = inhibition above about 80%;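 note: cells exposed for 96 hours before readout; 0% = vehicle DMSO and 100% = high DMSO killing control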); details: HTB85 osteosarcoma cells, drug combinations, stronger effect = higher value
# [11] = CRL2098 osteosarcoma cell growth inhibition, synergistic combos for chromothripsis tumors, BGB or cisplatin IC20 combos (AID 1671454; in the data active = inhibition above about 80%;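 note: cells exposed for 96 h before readout; 0% = vehicle DMSO and 100% = killing by high DMSO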); details: CRL2098 osteosarcoma cells, drug combinations, stronger effect = higher value
# [12] = HD-MB03 medulloblastoma cell growth inhibition, synergistic combos for chromothripsis tumors, BGB or cisplatin IC20 combos (AID 1671455; in the data active = inhibition above about 83%;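 note: 0% = vehicle DMSO and 100% = high DMSO as cytotoxic control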); details: HD-MB03 medulloblastoma cells, stronger effect = higher value
# [13] = stronger effect = lower value, cell number ratio, induced over uninduced
# [14] = measured here: relative caspase fold change +Dox/-Dox
# [15] = measured here: total cells with miR-34 induction, stronger effect = lower value
# [16] = measured here: total cells without miR-34 induction
# [17] = MELAS cybrid survival, CellTiter-Glo 48 h, stronger effect = higher value
# [18] = Rieske KO mouse fibroblast survival, CellTiter-Glo 72 h
# [19] = measured here: combination with BGB IC40, at 0.05 µM
# Chain of Mitogen-activated protein kinase 7 (Homo sapiens) (Q13164 whole entry, looked up, the tested form may be a part): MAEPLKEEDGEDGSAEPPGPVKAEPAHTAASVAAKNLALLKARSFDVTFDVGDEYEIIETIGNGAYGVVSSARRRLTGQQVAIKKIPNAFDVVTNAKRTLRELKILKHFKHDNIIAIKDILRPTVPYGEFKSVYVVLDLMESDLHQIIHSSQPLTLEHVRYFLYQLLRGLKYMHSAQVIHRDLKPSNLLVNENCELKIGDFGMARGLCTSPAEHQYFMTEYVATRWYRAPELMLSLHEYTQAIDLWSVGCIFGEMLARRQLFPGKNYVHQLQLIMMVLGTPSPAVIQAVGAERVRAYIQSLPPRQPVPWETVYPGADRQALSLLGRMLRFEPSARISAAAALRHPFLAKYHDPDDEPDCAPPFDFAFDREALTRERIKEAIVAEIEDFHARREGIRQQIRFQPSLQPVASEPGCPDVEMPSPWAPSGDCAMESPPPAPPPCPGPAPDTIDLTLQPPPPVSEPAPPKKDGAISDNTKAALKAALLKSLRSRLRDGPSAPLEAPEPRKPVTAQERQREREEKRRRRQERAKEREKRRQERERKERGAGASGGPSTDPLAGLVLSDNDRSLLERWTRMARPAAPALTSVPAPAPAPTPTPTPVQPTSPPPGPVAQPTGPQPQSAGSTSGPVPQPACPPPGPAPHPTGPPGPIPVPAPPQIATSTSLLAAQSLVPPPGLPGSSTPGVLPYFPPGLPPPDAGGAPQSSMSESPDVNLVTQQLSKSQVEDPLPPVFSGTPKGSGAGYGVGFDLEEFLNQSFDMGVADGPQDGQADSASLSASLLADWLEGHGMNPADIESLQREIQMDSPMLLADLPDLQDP
# Chain of NAD(+) hydrolase SARM1 (Homo sapiens) (Q6SZW1 whole entry, looked up): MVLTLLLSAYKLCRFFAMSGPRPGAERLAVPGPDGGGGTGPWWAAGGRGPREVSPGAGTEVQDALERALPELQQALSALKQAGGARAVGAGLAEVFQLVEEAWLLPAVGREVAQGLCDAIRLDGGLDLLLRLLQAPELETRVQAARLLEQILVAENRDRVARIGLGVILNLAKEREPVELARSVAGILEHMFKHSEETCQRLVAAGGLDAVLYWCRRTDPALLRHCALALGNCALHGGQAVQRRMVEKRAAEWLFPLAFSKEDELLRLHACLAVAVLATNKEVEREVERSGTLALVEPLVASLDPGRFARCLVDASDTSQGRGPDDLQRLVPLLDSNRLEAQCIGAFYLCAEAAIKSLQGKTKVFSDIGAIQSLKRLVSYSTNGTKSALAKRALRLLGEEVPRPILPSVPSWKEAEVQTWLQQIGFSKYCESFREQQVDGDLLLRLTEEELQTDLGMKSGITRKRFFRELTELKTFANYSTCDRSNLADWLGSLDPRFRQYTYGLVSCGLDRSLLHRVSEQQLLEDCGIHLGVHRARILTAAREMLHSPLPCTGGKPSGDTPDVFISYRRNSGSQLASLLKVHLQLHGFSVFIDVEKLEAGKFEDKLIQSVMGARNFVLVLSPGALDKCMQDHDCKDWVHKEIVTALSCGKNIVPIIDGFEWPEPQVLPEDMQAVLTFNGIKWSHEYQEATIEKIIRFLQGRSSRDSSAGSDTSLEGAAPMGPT
structure (smiles),measurement,setting,value
COc1cc(N)c(Cl)cc1C(=O)NC1CCN(Cc2ccccc2)CC1,fold change,[1]; [13],0.86 (inactive)
same,fold change,[1]; [14],0.965
same,cell count,[1]; [15],7810
same,cell count,[1]; [16],9080
same,z-score,[2]; [17],0.473 (inactive)
same,z-score,[2]; [18],0.069
same,luciferase signal,[3],48 AU (inactive)
C[C@@](Cc1ccc(O)c(O)c1)(NN)C(=O)O,fold change,[1]; [13],0.855 (inactive) and 0.878 (inactive) and 0.94 (inactive)
same,fold change,[1]; [14],1.15 and 0.758 and 1.14
same,cell count,[1]; [15],8030 and 8200 and 9200
same,cell count,[1]; [16],9400 and 9340 and 9790
same,z-score,[2]; [17],-0.318 (inactive) and -0.0378 (inactive) and 0.282 (inactive)
same,z-score,[2]; [18],0.573 and -0.159 and -0.894
same,remaining NAD,[4],10 nM (inactive)
same,luciferase signal,[3],56 AU (inactive)
same,z-score,[5],1.23 (inactive) and -0.53 (inactive)
C[n+]1ccccc1/C=N/O,fold change,[1]; [13],0.951 (inactive) and 0.91 (inactive)
same,fold change,[1]; [14],1.53 and 0.982
same,cell count,[1]; [15],10700 and 9130
same,cell count,[1]; [16],11200 and 10000
same,z-score,[2]; [17],0.437 (inactive)
same,z-score,[2]; [18],-0.00254
same,remaining NAD,[4],10 nM (inactive)
same,luciferase signal,[3],84 AU (inactive)
same,z-score,[5],0.085 (inactive)
CN1C(C)(C)CCCC1(C)C,fold change,[1]; [13],0.888 (inactive)
same,fold change,[1]; [14],1
same,cell count,[1]; [15],9180
same,cell count,[1]; [16],10300
same,z-score,[2]; [17],-0.15 (inactive)
same,z-score,[2]; [18],1.08
same,luciferase signal,[3],68 AU (inactive)
NC(=NCCCCCCN=C(N)/N=C(\N)Nc1ccc(Cl)cc1)/N=C(\N)Nc1ccc(Cl)cc1,fold change,[1]; [13],0.918 (inactive) and 0.785 (inactive)
same,fold change,[1]; [14],1.13 and 3.13
same,cell count,[1]; [15],1670 and 3350
same,cell count,[1]; [16],1820 and 4270
same,z-score,[2]; [17],-4.55 (inactive)
same,z-score,[2]; [18],-0.0121
same,luciferase signal,[3],32 AU (inactive)
Cc1[nH]cnc1CN1CCc2c(c3ccccc3n2C)C1=O,fold change,[1]; [13],0.98 (inactive)
same,fold change,[1]; [14],1.07
same,cell count,[1]; [15],9740
same,cell count,[1]; [16],9940
same,z-score,[2]; [17],0.685 (inactive)
same,z-score,[2]; [18],0.531
same,z-score,[5],-0.045 (inactive)
NC(N)=Nc1nc(CSCC/C(N)=N/S(N)(=O)=O)cs1,fold change,[1]; [13],0.977 (inactive) and 0.894 (inactive) and 0.942 (inactive)
same,fold change,[1]; [14],1.04 and 0.96 and 0.999
same,cell count,[1]; [15],10400 and 8060 and 10100
same,cell count,[1]; [16],10600 and 9010 and 10700
same,z-score,[2]; [17],0.33 (inactive) and 1.06 (inactive)
same,z-score,[2]; [18],0.0847 and 0.907
same,remaining NAD,[4],10 nM (inactive)
same,luciferase signal,[3],72 AU (inactive)
same,z-score,[5],0.125 (inactive) and 0.38 (inactive)
CC(=O)Nc1ccc(CC(=O)O)cc1,fold change,[1]; [13],0.951 (inactive)
same,fold change,[1]; [14],1.68
same,cell count,[1]; [15],9700
same,cell count,[1]; [16],10200
same,z-score,[2]; [17],-0.406 (inactive)
same,z-score,[2]; [18],-0.418
same,remaining NAD,[4],10 nM (inactive)
same,z-score,[5],0.87 (inactive)
CC(C)NCC(O)c1ccc2ccccc2c1 (configuration not stated),fold change,[1]; [13],0.951 (inactive) and 0.938 (inactive) and 0.885 (inactive)
same,fold change,[1]; [14],0.594 and 1.29 and 1.16
same,cell count,[1]; [15],8750 and 8620 and 9710
same,cell count,[1]; [16],9200 and 11000
same,z-score,[2]; [17],0.654 (inactive) and -0.419 (inactive)
same,z-score,[2]; [18],-0.347 and -0.52
same,remaining NAD,[4],10 nM (inactive)
same,luciferase signal,[3],36 AU (inactive)
same,z-score,[5],0.85 (inactive) and 0.48 (inactive)
C[C@H]1COc2c(C3(N)CC3)c(F)cc3c(=O)c(C(=O)O)cn1c23,fold change,[1]; [13],0.94 (inactive) and 0.878 (inactive)
same,fold change,[1]; [14],0.784 and 0.738
same,cell count,[1]; [15],8060 and 10100
same,cell count,[1]; [16],8570 and 11500
same,z-score,[2]; [17],0.246 (inactive)
same,z-score,[2]; [18],-0.0845
same,remaining NAD,[4],10 nM (inactive)
same,z-score,[5],0.735 (inactive)
same,inhibition,"[6]; at 0.5 µM, stronger effect = higher value",-4.46% (inactive)
same,inhibition,"[6]; measured here: combination with BGB IC20, at 0.005 µM",-13%
same,inhibition,"[6]; measured here: combination with BGB IC40, at 0.005 µM",-17.8%
same,inhibition,[6]; [19],-33.8%
same,inhibition,"[6]; measured here: combination with cisplatin, at 0.5 µM, stronger effect = higher value",-7.85%
same,inhibition,"[6]; measured here: combination with cisplatin, at 5 µM, stronger effect = higher value",-33.3%
same,inhibition,"[7]; BGB combo, at 5 µM",-18.1%
same,inhibition,[7]; at 0.5 µM,-10.4% (inactive)
same,inhibition,"[7]; cisplatin combo, at 5 µM",-7.06%
same,inhibition,"[7]; measured here: with BGB IC20 combination, at 0.5 µM",-22.3%
same,inhibition,"[7]; measured here: with cisplatin IC20 combination, at 0.5 µM",-3.47%
same,inhibition,"[7]; single agent, at 5 µM",-13.5%
same,inhibition,"[8]; BGB IC20 combo, at 0.005 µM",-21.1%
same,inhibition,"[8]; BGB IC40 combo, at 0.005 µM",4.03%
same,inhibition,"[8]; BGB IC40 combo, at 0.05 µM",-27.4%
same,inhibition,[8]; at 0.5 µM,-17.9% (inactive)
same,inhibition,"[8]; cisplatin combo, at 0.05 µM",-30.9%
same,inhibition,"[8]; cisplatin combo, at 0.5 µM",-13.3%
same,inhibition,"[8]; cisplatin combo, at 5 µM",-41.9%
same,inhibition,"[8]; measured here: 5 uM single agent, at 5 µM",-29.9%
same,inhibition,[9]; at 0.5 µM,-26.1% (inactive)
same,inhibition,[9]; [19],-41.4%
same,inhibition,"[9]; measured here: combination with cisplatin, at 0.5 µM",-26.2%
same,inhibition,"[9]; measured here: combination with cisplatin, at 5 µM",-29.7%
same,inhibition,[10]; at 0.5 µM,-9.68% (inactive)
same,inhibition,"[10]; measured here: with BGB IC20, at 0.5 µM",-30.1%
same,inhibition,"[10]; measured here: with BGB IC20, at 5 µM",-48.1%
same,inhibition,"[10]; measured here: with cisplatin IC20, at 0.5 µM",-17.4%
same,inhibition,"[10]; measured here: with cisplatin IC20, at 5 µM",-41%
same,inhibition,"[10]; single agent, at 5 µM",3.14%
same,inhibition,[11]; at 0.5 µM,-44.1% (inactive)
same,inhibition,"[11]; measured here: combination with BGB at IC20, at 0.5 µM",-27.6%
same,inhibition,"[11]; measured here: combination with cisplatin at IC20, at 0.5 µM",-41.6%
same,inhibition,[12]; at 0.5 µM,-8.87% (inactive)
same,inhibition,"[12]; measured here: combo with BGB at IC20, at 0.5 µM",-6%
same,inhibition,"[12]; measured here: combo with cisplatin at IC20, at 0.5 µM",-11.8%
COC(=O)N/N=C/c1c[n+]([O-])c2ccccc2[n+]1[O-],fold change,[1]; [13],0.833 (inactive) and 0.91 (inactive)
same,fold change,[1]; [14],6.83 and 1.15
same,cell count,[1]; [15],10200 and 7650
same,cell count,[1]; [16],12300 and 8400
same,z-score,[2]; [17],0.937 (inactive) and 0.871 (inactive)
same,z-score,[2]; [18],0.153 and -0.0791
same,remaining NAD,[4],10 nM (inactive)
same,luciferase signal,[3],172 AU (inactive)
same,z-score,[5],0.34 (inactive)
Cn1c(=O)c2c(ncn2CCO)n(C)c1=O,fold change,[1]; [13],0.968 (inactive)
same,fold change,[1]; [14],1.24
same,cell count,[1]; [15],8860
same,cell count,[1]; [16],9160
same,z-score,[2]; [17],-0.0698 (inactive)
same,z-score,[2]; [18],-0.0506
same,luciferase signal,[3],196 AU (active)
